# Counter-ions that a name gives are not always drawn. ± gives the standard deviation.
# System: Jurkat
# Assay: cell count relative to DMSO control (fraction of control); higher = more cells (less growth inhibition)
# Details: 48 h
row,Structure (SMILES),cell count
1,O=P1(NCCCl)OCCCN1CCCl (stereo unspecified) [Ifosfamide] (concentration: 25 µM),0.372 ± 0.12
2,O=c1[nH]c2ccccc2n1C1CCN(CCCC(c2ccc(F)cc2)c2ccc(F)cc2)CC1 [Pimozide] (concentration: 2.5 µM),0.663 ± 0.14
3,O=C1CC[C@@]2(O)[C@H]3Cc4ccc(O)c5c4[C@@]2(CCN3CC2CC2)[C@H]1O5 [Naltrexone·HCl] (concentration: 2.5 µM),0.399 ± 0.091
4,C=CCN1C[C@H](C(=O)N(CCCN(C)C)C(=O)NCC)C[C@@H]2c3cccc4[nH]cc(c34)C[C@H]21 [Cabergoline] (concentration: 25 µM),0.234 ± 0.08
5,O=[N+]([O-])O[C@H]1CO[C@H]2[C@@H]1OC[C@H]2O[N+](=O)[O-] [Isosorbide Dinitrate] (concentration: 25 µM),1.04 ± 0.081
6,Oc1ccc2c(c1)[C@@]13CCCC[C@@]1(O)[C@@H](C2)N(CC1CCC1)CC3 [Butorphanol-(+)-Tartrate (Schedule Iv)] (concentration: 25 µM),0.586 ± 0.075
